# Assay results reported in PubChem BioAssay (NCATS).
# Inconclusive results are not listed. A call without a number means that no potency is given here. Unmarked numbers belong to inactive results. Active and inactive are the calls of the source. Calls come from the whole dose curve; as a rule, active = well fitted curve in the direction sought with a large enough effect; inconclusive = small, poorly fitted or top-dose-only effect, or another doubt; inactive = no such curve, though single readings can be large; an effect the other way counts as inactive or inconclusive.
# How the values were obtained:
# [1] = tested on: CRL-7250; assay: Cytotoxic Profiling of Annotated Libraries Using Quantitative High-Throughput Screening (AID 1296008); settings: Five cell lines viability, CellTiter-Glo ATP luminescence, 48-72 h; max response: stronger effect = lower value; note: nearly all actives have a fitted effect of over 60% in size; note: potency is the fitted concentration of half-maximal effect
# Outline: (§1)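 Cytotoxicity was measured as CellTiter-Glo ATP luminescence, read after 10 min at room temperature. Compound treatment of the cells lasted 48 or 72 hr at 37 degrees Celsius in a qHTS format.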
# [2] = tested on: HaCat; assay: as above; settings: Five cell lines viability, CellTiter-Glo ATP luminescence, 48-72 h; max response: stronger effect = lower value
# Outline: as §1
# [3] = tested on: KB-3-1; assay: as above; settings: Five cell lines viability, CellTiter-Glo ATP luminescence, 48-72 h; max response: stronger effect = lower value
# Outline: as §1
# [4] = tested on: HACAT; assay: qHTS assay to identify novel small-molecules to repurpose for Merkel cell carcinoma treatment (AID 1296009); settings: MCC and control cell lines, CellTiter-Glo viability, 72 h; at 44.8 µM (top of the series) unless noted; note: nearly all actives have a fitted effect of over 60% in size
# Outline: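 After compound transfer in DMSO, plates were kept 72 hr at 37 degree celsius. Luminescent ATP signal from CellTiter-Glo served as viability measure, normalized against DMSO and no-cell controls.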
# [5] = tested on: C33A; assay: Primary qHTS to identify gynecologic anti-cancer compounds using libraries of approved drugs and bioactive compounds (AID 1345084); settings: Gynecologic cancer cell panel viability, ATPlite luminescence, 48 h; series mostly up to 57.5 µM; note: nearly all actives have a fitted effect of over 55% in size; note: potency is the fitted concentration of half-maximal effect
# Outline: (§2)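 Five-concentration response, 48 h; readout is ATP-driven luciferase luminescence.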
# [6] = tested on: CAOV3; assay: as above; settings: Gynecologic cancer cell panel viability, ATPlite luminescence, 48 h; series mostly up to 57.5 µM
# Outline: as §2
# [7] = tested on: CASKI; assay: as above; settings: Gynecologic cancer cell panel viability, ATPlite luminescence, 48 h; series mostly up to 57.5 µM
# Outline: as §2
# [8] = tested on: Es-2; assay: as above; settings: Gynecologic cancer cell panel viability, ATPlite luminescence, 48 h; series mostly up to 57.5 µM
# Outline: as §2
# [9] = tested on: HeLa; assay: as above; settings: Gynecologic cancer cell panel viability, ATPlite luminescence, 48 h; series mostly up to 57.5 µM
# Outline: as §2
# [10] = tested on: Hek293T; assay: as above; settings: Gynecologic cancer cell panel viability, ATPlite luminescence, 48 h, control line for the selectivity index; series mostly up to 57.5 µM
# Outline: as §2
# [11] = tested on: JEG-3; assay: as above; settings: Gynecologic cancer cell panel viability, ATPlite luminescence, 48 h; series mostly up to 57.5 µM
# Outline: as §2
# [12] = tested on: OV90; assay: as above; settings: Gynecologic cancer cell panel viability, ATPlite luminescence, 48 h; series mostly up to 57.5 µM
# Outline: as §2
# [13] = tested on: PA-1; assay: as above; settings: Gynecologic cancer cell panel viability, ATPlite luminescence, 48 h; series mostly up to 57.5 µM
# Outline: as §2
# [14] = tested on: SKOV3; assay: as above; settings: Gynecologic cancer cell panel viability, ATPlite luminescence, 48 h; series mostly up to 57.5 µM
# Outline: as §2
# [15] = tested on: NIH3T3; assay: Cytotoxic Profiling of Annotated Libraries Using Quantitative High-Throughput Screening (AID 1296008); settings: Five cell lines viability, CellTiter-Glo ATP luminescence, 48-72 h; max response: stronger effect = lower value; note: nearly all actives have a fitted effect of over 60% in size; note: potency is the fitted concentration of half-maximal effect
# Outline: as §1
smiles,measurement,setting,value
C=C1C(=O)OC2/C=C(\CO)CC/C=C(\C=O)C(O)C(OC(=O)C(C)CC)C12 (stereo not given),max response,[1],0.0349%
same,outcome,[2],inactive
same,outcome,[3],inactive
same,outcome,[4],inactive
same,Potency,[5],inactive
same,Potency,[6],inactive
same,Potency,[7],inactive
same,Potency,[8],inactive
same,Potency,[9],inactive
same,Potency,[10],inactive
same,Potency,[11],inactive
same,Potency,[12],inactive
same,Potency,[13],inactive
same,Potency,[14],inactive
C/C=C(\C)C(=O)OC1C(C)C2(O)C(C=C(CO)CC3(O)C(=O)C(C)=CC32)C2C(C)(C)C12OC(C)=O (stereo not given),max response,[1],-19.7%
same,max response,[2],-5.6%
same,max response,[3],3.13%
same,max response,[15],-6.06%
same,Potency,[6],inactive
same,Potency,[7],inactive
same,Potency,[8],0.224 µM (active)
same,Potency,[9],inactive
same,Potency,[10],inactive
same,Potency,[11],inactive
same,Potency,[13],inactive
same,Potency,[14],inactive
CC1OC(OC2C(O)COC(O[C@@H]3[C@@H](O)[C@@H](O)[C@H](OC4C(OC(=O)[C@]56CCC(C)(C)CC5C5=CCC7[C@@]8(C)C[C@H](O)[C@H](OC9OC(CO)C(O)C(O)C9O)[C@@](C)(CO)C8[C@H](O)C[C@@]7(C)[C@]5(C)CC6)OCC(O)C4O)O[C@H]3C)C2O)C(O)C(O)C1O (stereo not given in full),max response,[1],-12.5%
same,max response,[2],0.653%
same,max response,[3],8.32%
same,max response,[15],2.11%
same,"activity change, negative = cytotoxicity",[5],-9.28% [at 6.55 µM]
same,"activity change, negative = cytotoxicity",[7],20% [at 6.55 µM]
same,"activity change, negative = cytotoxicity",[8],-27.5% [at 6.55 µM]
same,"activity change, negative = cytotoxicity",[9],-4.81% [at 6.55 µM]
same,"activity change, negative = cytotoxicity",[10],-17.3% [at 6.55 µM]
same,"activity change, negative = cytotoxicity",[11],-13.2% [at 6.55 µM]
same,"activity change, negative = cytotoxicity",[12],13.1% [at 6.55 µM]
same,"activity change, negative = cytotoxicity",[13],0.113% [at 6.55 µM]
same,"activity change, negative = cytotoxicity",[14],-8.72% [at 6.55 µM]
COCCNCc1ccc(-c2cc3nccc(Oc4ccc(NC(=O)C5(C(=O)Nc6ccc(F)cc6)CC5)cc4F)c3s2)nc1,Potency,[1],18.4 µM (active)
same,Potency,[2],23.1 µM (active)
same,Potency,[3],6.51 µM (active)
same,Potency,[15],0.731 µM (active)
same,Potency,[8],inactive
CC(=O)OC1C(=O)C2C3OCC4=C3[C@@](C)(CC[C@@H]4O)CC[C@]2(C)[C@H]1C(C)C (stereo not given in full),max response,[1],0.411%
same,max response,[2],-13.7%
same,max response,[3],4.67%
same,max response,[15],1.97%
same,Potency,[5],inactive
same,Potency,[7],inactive
same,Potency,[8],inactive
same,Potency,[9],inactive
same,Potency,[10],inactive
same,Potency,[11],inactive
same,Potency,[12],inactive
same,Potency,[13],inactive
same,Potency,[14],inactive
CC1(C)CC[C@]2(C(=O)O)CC[C@]3(C)C(=CCC4[C@@]5(C)C[C@@H](O)[C@H](O)C(CO)(CO)C5CC[C@]43C)C2[C@@H]1O (stereo not given in full),Potency,[1],7.96 µM (active)
same,max response,[2],-58.7%
same,Potency,[3],10 µM (active)
same,max response,[15],-1.94%
same,Potency,[6],inactive
same,Potency,[7],inactive
same,Potency,[12],inactive
CC(C)S(=O)(=O)c1ccc2nccc(Nc3ccc4scnc4c3)c2c1,max response,[1],-19%
same,outcome,[2],inactive
same,outcome,[3],inactive
same,outcome,[4],inactive
same,Potency,[5],inactive
same,Potency,[6],inactive
same,Potency,[7],inactive
same,Potency,[8],inactive
same,Potency,[9],inactive
same,Potency,[10],inactive
same,Potency,[11],inactive
same,Potency,[12],inactive
same,Potency,[13],inactive
same,Potency,[14],12.6 µM (active)
C/C=C/C=C/C=C/C(=O)O[C@@H]1C=C(CO)C(O)(C(=O)OC)[C@@]2(C)CCCC(C)(C)C12 (stereo not given in full),max response,[1],-4.29%
same,max response,[2],2.7%
same,max response,[3],-3.74%
same,max response,[15],4.09%
same,Potency,[5],inactive
same,Potency,[7],inactive
same,Potency,[8],inactive
same,Potency,[9],inactive
same,Potency,[10],inactive
same,Potency,[11],inactive
same,Potency,[12],inactive
same,Potency,[13],inactive
CCOc1ccc(Cc2nc(-c3c(C)nc4ccccn34)cs2)cc1,Potency,[1],0.0517 µM (active)
same,max response,[2],-17.5%
same,Potency,[3],0.0259 µM (active)
same,Potency,[15],0.0461 µM (active)
same,Potency,[5],0.355 µM (active)
same,Potency,[8],0.0891 µM (active)
CCOc1nc(NC(=O)Cc2cc(OC)ccc2OC)cc(N)c1C#N,max response,[1],-9.74%
same,outcome,[2],inactive
same,max response,[3],7.15%
same,outcome,[4],inactive
same,Potency,[5],inactive
same,Potency,[6],inactive
same,Potency,[7],inactive
same,Potency,[8],inactive
same,Potency,[9],inactive
same,Potency,[10],inactive
same,Potency,[11],inactive
same,Potency,[12],inactive
same,Potency,[13],inactive
Cc1cc(CS(=O)(=O)c2ccccc2)cc(OCc2ccc(CN3CCCC3CO)cc2)c1 (stereo not given),max response,[1],4.21%
same,outcome,[2],inactive
same,max response,[3],-16.6%
same,outcome,[4],inactive
same,Potency,[5],inactive
same,Potency,[6],inactive
same,Potency,[7],inactive
same,Potency,[8],inactive
same,Potency,[9],inactive
same,Potency,[10],inactive
same,Potency,[11],inactive
same,Potency,[13],inactive
COc1ccccc1OCCN1CC(COc2cccc3[nH]c4ccccc4c23)OCC1=O (stereo not given),outcome,[1],inactive
same,outcome,[2],inactive
same,max response,[3],-7.07%
same,outcome,[4],inactive
same,Potency,[5],inactive
same,Potency,[6],inactive
same,Potency,[7],inactive
same,Potency,[8],inactive
same,Potency,[9],inactive
same,Potency,[10],inactive
same,Potency,[11],inactive
same,Potency,[12],inactive
same,Potency,[13],inactive
same,Potency,[14],inactive
CCOC(=O)c1cnn(-c2ccccc2)c1NC(=O)c1cc2nc(-c3ccco3)cc(C(F)(F)Cl)n2n1,max response,[1],-4.16%
same,max response,[2],3.78%
same,max response,[3],6.18%
same,Potency,[5],inactive
same,Potency,[6],inactive
same,Potency,[7],inactive
same,Potency,[8],inactive
same,Potency,[9],inactive
same,Potency,[10],inactive
same,Potency,[11],inactive
same,Potency,[12],inactive
same,Potency,[13],inactive
same,Potency,[14],inactive
COc1cc(-c2cn(C3CCc4c(F)cccc4N(CC(F)(F)F)C3=O)nn2)ccc1-n1cnc(C)c1 (stereo not given),max response,[1],-13.5%
same,max response,[2],-32.4%
same,max response,[3],-16.9%
same,Potency,[5],inactive
same,Potency,[6],inactive
same,Potency,[7],inactive
same,Potency,[8],inactive
same,Potency,[9],inactive
same,Potency,[10],inactive
same,Potency,[11],inactive
same,Potency,[12],inactive
same,Potency,[13],inactive
NCCOc1cc(C(=O)Nc2cc(OCCN)c3ccccc3n2)nc(C(=O)Nc2cc(OCCN)c3ccccc3n2)c1,Potency,[1],7.31 µM (active)
same,Potency,[2],2.63 µM (active)
same,Potency,[3],16.4 µM (active)
same,Potency,[6],inactive
same,Potency,[8],inactive
same,Potency,[10],inactive
same,Potency,[11],inactive
same,Potency,[12],inactive
same,Potency,[13],7.94 µM (active)
same,Potency,[14],8.91 µM (active)
